The text below walks through data of PubChem BioAssay (NCATS).

The structures appear in SMILES notation. Results filed as inconclusive are left out. Active and inactive are the calls of the source. The call rests on the fitted dose curve; in most records, active means well fitted inhibition curve with a large enough effect; inconclusive means small, poorly fitted or top-dose-only effect; inactive means flat fitted curve, though single readings scatter.

In assay [1] the test system is CRL-7250. Description: Cytotoxic Profiling of Annotated Libraries Using Quantitative High-Throughput Screening (AID 1296008). Further: potency means the concentration at half of the fitted maximal effect. On max response: on the % scale 0 is the no-effect control and ±100 the full control effect. The settings on record: Five cell lines viability, CellTiter-Glo ATP luminescence, 48-72 h; max response: active compounds read low. In a few lines: (§1)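 Cells exposed to compounds for 48 or 72 hr at 37 degrees Celsius. Viability read as ATP-coupled luminescence with CellTiter-Glo after 10 min at room temperature.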
Background: ATP-based viability assays read luminescence as a measure of living cells.

Assay [2] concerns KB-3-1. The assay is described as above. As to conditions: Five cell lines viability, CellTiter-Glo ATP luminescence, 48-72 h; max response: active compounds read low. In a few lines:
as §1

The subject of assay [3] is NIH3T3. The assay is described as above. As to conditions: Five cell lines viability, CellTiter-Glo ATP luminescence, 48-72 h; max response: active compounds read low. In a few lines: as §1
Assay [4] relates to HEK293T. Description: qHTS assay to identify novel small-molecules to repurpose for Merkel cell carcinoma treatment (AID 1296009). The settings on record: MCC and control cell lines, CellTiter-Glo viability, 72 h; at 44.8 µM (top of the series) unless noted. In a few lines: (§2)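 Cells were incubated with compound for 72 hr at 37 degree celsius before CellTiter-Glo addition. Luminescence was normalized with no-cell wells as full cytotoxicity and DMSO as baseline.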
(In qHTS, concentration-response curves come from the screen itself.)

For assay [5], the system named is HEK293. Briefly: Cytotoxic Profiling of Annotated Libraries Using Quantitative High-Throughput Screening (AID 1296008). Further: potency means the concentration at half of the fitted maximal effect. On max response: on the % scale 0 is the no-effect control and ±100 the full control effect. The settings on record: Five cell lines viability, CellTiter-Glo ATP luminescence, 48-72 h; max response: active compounds read low. In a few lines: as §1
Assay [6] relates to HaCat. Described as above. As to conditions: Five cell lines viability, CellTiter-Glo ATP luminescence, 48-72 h; max response: active compounds read low. In short, it runs like this: as §1
Assay [7] concerns HACAT. Description: qHTS assay to identify novel small-molecules to repurpose for Merkel cell carcinoma treatment (AID 1296009). The settings on record: MCC and control cell lines, CellTiter-Glo viability, 72 h; series mostly up to 44.8 µM. In a few lines: as §2
Further: nearly all actives have a fitted effect of over 60% in size.

As for `CC(=O)O[C@H]1C[C@@]2(C)[C@@H](CC[C@H]3[C@@]4(C)C=CC(=O)[C@@H](C)[C@@H]4[C@H](O)C(=O)[C@@]32C)/C1=C(/CCC=C(C)C)C(=O)O`, the max response in assay [1] is -28.1% (inactive); in assay [2], 4.45% (inactive); in assay [3] it was -3.01% (inactive).

With `CC(=O)C=C=C1C(C)(C)CC(O[C@@H]2O[C@H](CO)[C@@H](O)[C@H](O)[C@H]2O)CC1(C)O` (stereo partly drawn), the result in assay [1] and in assay [4] was inactive. Further, the max response in assay [2] is 0.592% (inactive); in assay [3], 4.66% (inactive).

For `CC1(C)C2CC(OC3OC(COC4OCC(O)(CO)C4O)C(O)C(O)C3O)C1(C)CC2O` (stereo not drawn), the max response in assay [5] is -3.81% (inactive); in assay [6] it was -6.58% (inactive). For the same compound, the compound was classed as inactive in assay [2].

For `CNCc1ccc(-c2cc(-c3nc(-c4ccc(S(=O)(=O)C(C)C)cc4)cnc3N)on2)cc1`, the results for the Potency in assay [5] and in assay [2] were 1.16 µM (active) and 1.3 µM (active), respectively. Also, the max response in assay [6] was -11.6% (inactive).

Take `COc1ccc(C(=O)Nc2ncc(-c3ccc(C(=O)O)cc3)s2)cc1`: the Potency in assay [5] was 7.31 µM (active); in assay [6] it was 5.8 µM (active); in assay [2] it was 2.91 µM (active).

Take `C[C@H](N)C(=O)N[C@@H](Cc1ccc(O)cc1)C(=O)N1CCC[C@H]1C(=O)NCC(=O)N[C@@H](CCCCN)C(=O)N[C@@H](Cc1ccccc1)C(N)=O`: the call in assay [1] and in assay [2] was inactive. Also, the results for the max response in assay [6] and in assay [3] were -13.5% (inactive) and 3.32% (inactive), respectively.

On to `COc1ccc(-c2cnc(-c3cccc4c3-c3ccccc3C4=O)o2)cc1`, for which the Potency in assay [5] was 0.112 µM (active); in assay [2], 0.0709 µM (active). Moreover, the max response in assay [6] was -2.01% (inactive).

With `Cc1cc(C(=O)Nc2cccc(C(=O)Nc3cccc(C(F)(F)F)c3)c2)on1`, the max response is 4.99% (inactive) in assay [1], -0.787% (inactive) in assay [2] and -17% (inactive) in assay [3]. In addition, the outcome in assay [6] was inactive. Moreover, the Potency entry in assay [7] is “inactive”.

Take `CC(=O)SCC(=O)c1ccc(NS(=O)(=O)c2ccc(OCCCN(C)C)cc2)nc1`: the Potency in assay [5] was 7.31 µM (active); in assay [6], 14.6 µM (active); in assay [2], 8.2 µM (active).

As for `C[C@@H]1O[C@@H](O[C@H]2[C@H](O[C@H]3[C@H](O[C@H]4CC[C@@]5(C)C(CC[C@]6(C)C5CC=C5[C@@H]7CC(C)(C)CC[C@]7(C(=O)O[C@@H]7O[C@H](CO)[C@@H](O[C@@H]8O[C@@H](C)[C@H](O)[C@@H](O)[C@H]8O)[C@H](O)[C@H]7O)CC[C@]56C)C4(C)C)OC[C@H](O)[C@@H]3O)O[C@H](CO)[C@@H](O)[C@@H]2O)[C@H](O)[C@H](O)[C@H]1O` (stereo partly drawn), the max response is -33.4% (inactive) in assay [1], 4.4% (inactive) in assay [6] and 0.585% (inactive) in assay [3]. For the same compound, in assay [2], the result was inactive.

Consider `Cn1c(=O)n(-c2ccc(C(C)(C)C#N)cc2)c2c3cc(C#Cc4cccnc4)ccc3ncc21`, for which the Potency was 0.0224 µM (active) in assay [1], 0.142 µM (active) in assay [2] and 0.2 µM (active) in assay [3].

On to `COc1ccc([C@@H]2OC[C@H]3[C@@H]2CO[C@@H]3c2ccc(OC3OC(CO)C(O)C(O)C3O)c(OC)c2)cc1OC` (stereo partly drawn), for which the max response in assay [1] is -6.62% (inactive); in assay [6] it was -0.266% (inactive); in assay [2] it was 8.67% (inactive); in assay [3], -7.42% (inactive).

`COc1cc(O)cc(C)c1C(=O)O[C@@H]1[C@H](O)[C@@H](CO)O[C@H]1n1ccc(=O)[nH]c1=O`: the Potency in assay [5] was 5.63 µM (active). For the same compound, the max response is -4.84% (inactive) in assay [6] and -16.4% (inactive) in assay [2].

As to `C=C(C)C(=O)O[C@H]1C[C@@](C)(O)C(=O)CC(O)/C(C)=C\[C@H]2OC(=O)C(=C)[C@H]12` (stereo partly drawn), the Potency in assay [5] is 5.08 µM (active). In addition, in assay [6], the max response is -1.1% (inactive). Moreover, the compound was classed as inactive in assay [2].

Turning to `C=C(C)C(=O)OC1CC2(C)OC(=CC2=O)C(=C)CC2OC(=O)C(COC)C12` (stereo not drawn), the Potency in assay [5] is 7.18 µM (active). Moreover, the figures for the max response in assay [6] and in assay [2] were -21.9% (inactive) and -15.6% (inactive), respectively.

Regarding `CC(=O)c1cc(C(=O)N[C@@H](C)Cn2ccc(-c3ccc(C#N)c(Cl)c3)n2)[nH]n1`, the Potency in assay [5] was 23.1 µM (active). The max response in assay [6] was -24.9% (inactive); in assay [2], -26.1% (inactive).

In the case of `CC(C)CCC(=O)CC1c2ccccc2C(=O)N1c1ccc2ccc(Cl)nc2n1` (stereo not drawn), the Potency in assay [5] is 16.4 µM (active). The values for the max response in assay [6] and in assay [2] were 3.26% (inactive) and 2.42% (inactive), respectively.

Regarding `Cn1nnc(-c2ccc(-c3ccc(N4C[C@H](COP(=O)(O)O)OC4=O)cc3F)cn2)n1`, the Potency in assay [5] is 0.58 µM (active). For the same compound, the max response is 0.171% (inactive) in assay [6] and -33% (inactive) in assay [2].

Consider `CC1(CCOC2OC(CO)C(O)C(O)C2O)CCC23OC2(C1)C(O)CC1C(C)(C(=O)O)CCCC13C` (stereo not drawn), for which the max response in assay [5] was -6.41% (inactive); in assay [6] it was 3.2% (inactive); in assay [2] it was 8.97% (inactive); in assay [3], 0.419% (inactive).

Turning to `CC(=O)OC1/C(C)=C/C(=O)C(OC(C)=O)C(C)(C)/C=C/C(C)C(=O)C2(OC(C)=O)CC(C)C(OC(=O)c3ccccc3)C12` (stereo not drawn), the max response in assay [5] was -22.9% (inactive); in assay [6] it was -9.17% (inactive); in assay [3] it was -16.3% (inactive). For the same compound, the compound was classed as inactive in assay [2].
